Inhibition data for 25 compounds are collected here from PubChem BioAssay AID588689 (Southern Research Specialized Biocontainment Screening …, 2011).

About 1,000 (0.29%) of roughly 340,000 compounds were called active. Rule as the data show it: inconclusive = inhibition above about 29% without an active follow-up result; inactive = below that. Not all results are given here. Measured potencies and affinities stand elsewhere.

Broadly, the inhibition is the relative decrease from the control value, in per cent.

The target of the experiment is Genome polyprotein (Dengue virus type 2 (strain 16681-PDK53)) (UniProt P29991). Put plainly: Dengue-2 NS5 methyltransferase inhibitors, primary screen, biochemical, confirmation dose response (AID 588689). The settings on record: Dengue-2 NS5 methyltransferase capping enzyme assay, at 25 µM, stronger effect = higher value.
Sequence of Genome polyprotein (Dengue virus type 2 (strain 16681-PDK53)) (P29991 whole entry, looked up): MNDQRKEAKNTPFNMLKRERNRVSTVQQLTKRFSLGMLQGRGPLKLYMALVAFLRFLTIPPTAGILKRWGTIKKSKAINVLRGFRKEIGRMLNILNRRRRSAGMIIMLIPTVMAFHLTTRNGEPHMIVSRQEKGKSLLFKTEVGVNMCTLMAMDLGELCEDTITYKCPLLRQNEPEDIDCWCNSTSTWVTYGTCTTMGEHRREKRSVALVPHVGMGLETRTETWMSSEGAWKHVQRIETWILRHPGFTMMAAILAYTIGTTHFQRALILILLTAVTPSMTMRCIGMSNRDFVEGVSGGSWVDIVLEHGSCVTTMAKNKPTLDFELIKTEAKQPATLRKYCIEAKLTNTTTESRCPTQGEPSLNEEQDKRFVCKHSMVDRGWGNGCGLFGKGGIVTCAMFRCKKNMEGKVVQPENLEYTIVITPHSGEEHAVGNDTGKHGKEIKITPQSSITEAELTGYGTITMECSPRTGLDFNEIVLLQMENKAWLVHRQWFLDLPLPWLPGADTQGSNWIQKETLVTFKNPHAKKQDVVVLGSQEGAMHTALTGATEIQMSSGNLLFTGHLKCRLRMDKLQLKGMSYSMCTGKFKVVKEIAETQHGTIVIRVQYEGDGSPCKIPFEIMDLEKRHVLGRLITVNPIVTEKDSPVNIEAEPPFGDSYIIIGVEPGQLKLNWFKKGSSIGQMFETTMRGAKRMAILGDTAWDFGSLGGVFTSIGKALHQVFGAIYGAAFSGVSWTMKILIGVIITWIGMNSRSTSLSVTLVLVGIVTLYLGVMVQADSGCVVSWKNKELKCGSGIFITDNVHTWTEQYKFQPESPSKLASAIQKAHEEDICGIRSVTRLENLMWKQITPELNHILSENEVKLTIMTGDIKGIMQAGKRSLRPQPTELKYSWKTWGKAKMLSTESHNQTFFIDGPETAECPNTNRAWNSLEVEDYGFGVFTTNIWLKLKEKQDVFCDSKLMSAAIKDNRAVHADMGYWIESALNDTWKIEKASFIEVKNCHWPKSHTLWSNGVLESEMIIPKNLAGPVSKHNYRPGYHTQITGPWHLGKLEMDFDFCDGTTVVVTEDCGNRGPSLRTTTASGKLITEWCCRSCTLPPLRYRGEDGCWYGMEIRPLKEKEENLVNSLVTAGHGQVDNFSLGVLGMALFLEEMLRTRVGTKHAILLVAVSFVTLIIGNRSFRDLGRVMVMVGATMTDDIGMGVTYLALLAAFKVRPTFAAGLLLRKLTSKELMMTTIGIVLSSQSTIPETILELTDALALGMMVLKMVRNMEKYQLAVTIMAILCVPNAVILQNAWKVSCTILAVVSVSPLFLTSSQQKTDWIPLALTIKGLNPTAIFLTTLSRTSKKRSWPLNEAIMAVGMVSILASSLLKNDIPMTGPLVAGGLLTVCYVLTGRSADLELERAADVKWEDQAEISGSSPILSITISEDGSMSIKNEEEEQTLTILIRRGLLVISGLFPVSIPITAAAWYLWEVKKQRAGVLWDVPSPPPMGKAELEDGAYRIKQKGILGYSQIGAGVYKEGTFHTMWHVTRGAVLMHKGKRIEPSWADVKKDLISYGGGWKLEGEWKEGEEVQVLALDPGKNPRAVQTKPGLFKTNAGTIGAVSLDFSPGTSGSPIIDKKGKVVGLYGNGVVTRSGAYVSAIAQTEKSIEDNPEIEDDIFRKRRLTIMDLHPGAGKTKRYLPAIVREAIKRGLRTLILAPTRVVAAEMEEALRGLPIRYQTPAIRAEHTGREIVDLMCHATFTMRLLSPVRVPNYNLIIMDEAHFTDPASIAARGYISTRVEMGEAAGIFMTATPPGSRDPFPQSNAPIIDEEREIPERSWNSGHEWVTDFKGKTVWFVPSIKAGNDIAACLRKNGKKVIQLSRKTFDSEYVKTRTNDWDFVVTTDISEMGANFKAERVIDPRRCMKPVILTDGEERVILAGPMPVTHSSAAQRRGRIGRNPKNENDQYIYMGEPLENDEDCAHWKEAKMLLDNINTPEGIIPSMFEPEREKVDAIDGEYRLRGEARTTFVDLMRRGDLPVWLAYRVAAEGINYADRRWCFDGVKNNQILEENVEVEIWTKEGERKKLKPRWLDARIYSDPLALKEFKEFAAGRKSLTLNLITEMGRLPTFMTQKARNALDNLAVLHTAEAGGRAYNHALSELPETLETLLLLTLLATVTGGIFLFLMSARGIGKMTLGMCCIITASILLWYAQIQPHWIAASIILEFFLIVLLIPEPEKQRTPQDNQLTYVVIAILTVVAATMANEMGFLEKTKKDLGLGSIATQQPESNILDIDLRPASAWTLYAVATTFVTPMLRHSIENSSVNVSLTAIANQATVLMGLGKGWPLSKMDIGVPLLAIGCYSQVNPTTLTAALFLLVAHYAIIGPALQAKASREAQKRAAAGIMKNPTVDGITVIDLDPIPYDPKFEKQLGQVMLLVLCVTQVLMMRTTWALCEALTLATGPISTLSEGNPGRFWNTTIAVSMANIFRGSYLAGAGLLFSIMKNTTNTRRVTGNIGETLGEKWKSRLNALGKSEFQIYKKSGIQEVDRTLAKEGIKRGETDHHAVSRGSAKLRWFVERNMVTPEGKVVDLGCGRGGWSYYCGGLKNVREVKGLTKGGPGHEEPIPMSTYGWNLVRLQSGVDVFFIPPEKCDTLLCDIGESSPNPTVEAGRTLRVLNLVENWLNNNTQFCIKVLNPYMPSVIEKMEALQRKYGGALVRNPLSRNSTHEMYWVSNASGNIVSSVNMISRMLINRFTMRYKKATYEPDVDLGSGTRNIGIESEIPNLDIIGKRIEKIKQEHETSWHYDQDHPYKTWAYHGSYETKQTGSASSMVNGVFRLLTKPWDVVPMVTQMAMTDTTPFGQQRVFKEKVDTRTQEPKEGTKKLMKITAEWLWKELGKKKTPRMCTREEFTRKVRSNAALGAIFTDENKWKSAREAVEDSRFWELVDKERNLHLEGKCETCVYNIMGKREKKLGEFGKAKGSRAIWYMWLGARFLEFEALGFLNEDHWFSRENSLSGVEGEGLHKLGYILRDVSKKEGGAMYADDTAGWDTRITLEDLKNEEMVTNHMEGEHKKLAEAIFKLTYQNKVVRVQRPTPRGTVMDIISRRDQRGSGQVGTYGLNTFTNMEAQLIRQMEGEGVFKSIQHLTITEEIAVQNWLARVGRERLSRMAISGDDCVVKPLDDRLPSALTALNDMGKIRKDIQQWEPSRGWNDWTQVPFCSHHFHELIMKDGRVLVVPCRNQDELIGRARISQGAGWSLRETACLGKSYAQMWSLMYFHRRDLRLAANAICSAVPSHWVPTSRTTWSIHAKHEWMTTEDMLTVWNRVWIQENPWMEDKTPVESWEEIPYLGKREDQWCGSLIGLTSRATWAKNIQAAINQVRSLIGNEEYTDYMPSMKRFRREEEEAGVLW

In the case of `C[n+]1c(-c2ccccc2)cc2c(=Cc3ccccc3)c3ccccc3n21`, the inhibition is -8.87% (inactive).

Turning to `CN(C)c1ccc(C=c2c3ccccc3n3c2cc(-c2ccccc2)[n+]3C)cc1`, the inhibition is 16.6% (inactive).

As for `COc1cc(C=c2c3ccccc3n3c2cc(-c2ccccc2)[n+]3C)cc(OC)c1OC`, the inhibition was -32.8% (inactive).

Regarding `CN(C)c1ccc(C=c2c3cc(O)ccc3n3c2cc(-c2ccccc2)[n+]3C)cc1`, the inhibition was 27.4% (inactive).

As for `C=CCn1c(SCC#N)nc2ccccc2c1=O`, the inhibition was 0.54% (inactive).

Regarding `Cc1ccc(NC(=O)C(C)Sc2nnc(C)n2C)cc1` (stereo unspecified), the inhibition was -10.5% (inactive). Moreover, where the note is “measured here: pilot screen replicate inhibition”, the inhibition was -8.82%.

For the compound `Oc1ccc(N=Nc2ccc3ccccc3c2)cc1`, the inhibition is -0.57% (inactive).

Consider `Nc1ccc(N=Nc2ccc(O)cc2)c(N)n1`, for which the inhibition was -2.31% (inactive).

On to `COc1ccc(NC(=O)C2CCCN(S(=O)(=O)c3ccc4[nH]c(=O)ccc4c3)C2)cc1OC` (stereo unspecified), for which the inhibition is -7.99% (inactive).

Take `CCN(CC)CCN(Cc1cc2cc3c(cc2[nH]c1=O)OCO3)C(=S)NCCCOC`: the inhibition is -4.77% (inactive).

With `Cc1[nH]c2ccccc2c1C1C(c2ccccc2)=NN=C(C(C)C)N1O` (stereo unspecified), the inhibition was -11.8% (inactive).

Take `CCCN(CCC)S(=O)(=O)c1cccc(-c2csc(C)n2)c1`: the inhibition was -5.33% (inactive).

On to `COc1cccc(CN(C)C(=O)C2CSC3(C)CCC(=O)N23)c1OC` (stereo unspecified), for which the inhibition is -4.42% (inactive).

`COc1cc(/C=C2/NC(=O)N(Cc3ccccc3F)C2=O)ccc1Oc1ccc([N+](=O)[O-])cn1`: the inhibition is -0.72% (inactive).

Take `COc1cc(/C=C2/NC(=O)N(Cc3ccccc3F)C2=O)cc(OC)c1O`: the inhibition is 1.47% (inactive).

Take `COc1ccc(Cl)cc1-c1nc(SCC(=O)N(C)C)n[nH]1`: the inhibition was -2.97% (inactive).

For `Cc1nc2sc(C(c3ccco3)N3CCc4ccccc4C3)c(O)n2n1` (stereo unspecified), the inhibition is -4.07% (inactive).

With `CCCCNC(=O)c1onc(CSc2ccccc2C)c1C(=O)O`, the inhibition was 7.73% (inactive).

`CCCCNC(=O)c1onc(CSc2ccccc2CC)c1C(=O)O`: the inhibition was 6.29% (inactive).

For the compound `Cc1cccc(NC(=O)N(Cc2nc3ccccc3c(=O)[nH]2)C2CCCC2)c1`, the inhibition was -1.56% (inactive).

On to `O=C(O)c1cccc(-n2sc3ccccc3c2=O)c1`, for which the inhibition is -2.4% (inactive).

With `Cc1ccc(S(=O)(=O)Nc2cccc(S(=O)(=O)Nc3ccccc3C(=O)O)c2)c(C)c1`, the inhibition is 17.5% (inactive).

In the case of `CCOc1ccc(Br)cc1S(=O)(=O)Nc1cccc(S(=O)(=O)Nc2ccccc2C(=O)O)c1`, the inhibition is 11.4% (inactive).

For the compound `CN(C)S(=O)(=O)c1cccc(-n2sc3ccccc3c2=O)c1`, the inhibition is -48.9% (inactive).

Consider `CN(CCOc1ccccc1)C(=O)c1cc(S(=O)(=O)N2CCOCC2)ccc1Cl`, for which the inhibition was -7.25% (inactive).
